“And” between values parts separate entries of the source, which are not always exact repeats. Equal entries are not always repeated. Results filed as inconclusive are left out. The source made the active and inactive calls. Unless noted, the call rests on the fitted dose curve; in most records, active means well fitted curve in the direction sought with a large enough effect; inconclusive means small, poorly fitted or top-dose-only effect, or another doubt; inactive means no such curve, though single readings can be large; an effect the other way counts as inactive or inconclusive.
What was measured:
[1] = qHTS assay for environmental chemicals that activate the Aryl hydrocarbon Receptor (AhR) signaling pathway (AID 651777); conditions: 1A2-DRE human hepatoma cells, luciferase, 24 h; stronger effect = higher value; further: % of control where 0% means no effect; nearly all actives have a fitted effect of over 15% in size
How it was run: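 Concentration–response screening used 1,200 1A2-DRE cells per well, 24 hr compound exposure (37 C, 5% CO2), and One-Glo luminescence as the AhR-driven CYP1A2 reporter signal.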

[2] = molecular target: Peroxisome proliferator-activated receptor alpha (Homo sapiens) (UniProt Q07869); experiment: qHTS assay for small molecule agonists of the peroxisome proliferator-activated receptor alpha (PPARalpha) signaling pathway (AID 651778); conditions: PathHunter PPARalpha complementation, chemiluminescence, 6 h; stronger effect = higher value; further: % of control where 0% means no effect
How it was run: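 Chemiluminescence from complemented enzyme reported PPARalpha activation in cells after 6 hr of compound treatment at 37 C. The detection reagent was incubated for 60 min at room temperature, and compounds were scored as agonists.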

[3] = qHTS assay for small molecule agonists of the antioxidant response element (ARE) signaling pathway measured by Nrf2-dependant transcriptional activity (AID 720636; active means well fitted curve in the direction sought with a large enough effect in the repeat runs; an effect the other way counts as inactive or inconclusive;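 further: HepG2 cells with an ARE-driven luciferase reporter; % of control where 0% means no effect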); conditions: ARE-luc HepG2, Nrf2 luciferase reporter, 16 h; series mostly up to 92.4 µM
How it was run: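 Attachment 6 hr at 37 C, then compound versus DMSO vehicle for 16 hr in ARE-luc HepG2 cells (1% dialyzed FBS); luminescence recorded 30 min after ONE-Glo addition at room temperature.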

[4] = qHTS assay for small molecule agonists of the antioxidant response element (ARE) signaling pathway measured by Nrf2-dependant transcriptional activity - cell viability counter screen (AID 720653; active means well fitted curve in the direction sought with a large enough effect in the repeat runs; an effect the other way counts as inactive or inconclusive; further: on the % scale 0 is the no-effect control and ±100 the full control effect); conditions: ARE-bla HepG2 viability, CellTiter-Glo ATP luminescence, 16 h; max response: stronger effect = lower value
How it was run: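 Cytotoxicity counter screen: intracellular ATP quantified by CellTiter-Glo luminescence in the same ARE-bla HepG2 plates, after 16 h compound exposure and a 2 h beta-lactamase substrate step.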

[5] = qHTS Assay for Identifying Gametocytocidal Compounds (AID 743244);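 further: on the % scale 0 is the no-effect control and ±100 the full control effect; actives lower the fluorescent signal which means gametocytes are killed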; conditions: P. falciparum 3D7 stage III-V gametocytes, alamarBlue, 72 h; max response: stronger effect = lower value
How it was run: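 In this qHTS viability screen, late-stage 3D7 gametocytes are incubated with compound for 72 h, then with alamarBlue for 24 h; reduced resorufin fluorescence marks killing.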

[6] = molecular target: Arylsulfatase A (Homo sapiens) (UniProt P15289); experiment: qHTS screen for enhancers of Arylsulfatase A (ASA1): LOPAC Validation Assay (AID 720538); conditions: ASA enzyme activity, LOPAC qHTS enhancer assay; series mostly up to 57.5 µM
How it was run: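 Enhancer assay in patient-derived MLD fibroblasts carrying ASA-I179S: 48 h compound exposure at 37 C, then 14 h room-temperature pNCS turnover (0.5 mM final) in lysis buffer. Read by fluorescence at 525/598 nm after NaOH stop.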

[7] = qHTS for compounds that reverse cellular toxicity of Amyloid beta (A-beta) peptide in yeast: LOPAC Validation Assay (AID 720559); conditions: yeast expressing A-beta; series mostly up to 46.1 µM;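 further: plate controls were DMSO for no effect and equimolar ferric chloride plus clioquinol rescue for full effect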
How it was run: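 Rescue of A-beta toxicity was scored as yeast growth by 600 nm absorbance after 48 hr at 30 C with compound. Normalization used DMSO (negative) and equimolar ferric chloride plus clioquinol (positive).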

[8] = qHTS for Activators of Parkin Expression: LOPAC Validation Assay (NLuc Reporter) (AID 720572;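 further: 0% = DMSO and 100% = positive control compound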); conditions: Parkin promoter NanoLuc reporter cells, luminescence; series mostly up to 46.1 µM
How it was run: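 Parkin promoter-driven FLuc/NLuc neuronal reporter cells; 24 h plating, 7-pt dose response, 24 h at 37 C/5% CO2; FLuc then NanoLuc reagent, 10 min each, luminescence; DMSO/positive control normalized.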

[9] = qHTS for Activators of Parkin Expression: LOPAC Validation Assay (FLuc Reporter) (AID 720573;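 further: 0% = DMSO and 100% = positive control compounds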); conditions: Cell line, PRKN promoter firefly luciferase reporter, vehicle wells = 0, positive control = 100%; series mostly up to 46.1 µM
How it was run: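 FLuc signal from Parkin-promoter coincidence reporter neuronal cells, normalized to DMSO and positive control (100%). Cells (1,500/well) pre-incubated 24 h, then exposed to LOPAC compounds in 7-point dose response for 24 h at 37 C, 5% CO2.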

[10] = qHTS assay for small molecule antagonists of the retinoid-related orphan receptor gamma (ROR-gamma) signaling pathway - cell viability counter screen (AID 720652; active means well fitted curve in the direction sought with a large enough effect in the repeat runs; an effect the other way counts as inactive or inconclusive;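 further: CHO reporter cells with doxycycline-induced ROR-gamma expression; compound exposure lasted 16 hr before ATP read; on the % scale 0 is the no-effect control and ±100 the full control effect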); conditions: RORgamma reporter cell line viability counter screen; series mostly up to 92.2 µM
How it was run: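 Cytotoxicity is quantified via intracellular ATP (CellTiter-Glo luminescence) in doxycycline-induced CHO ROR response element-luciferase reporter cells treated with compound for 16 hr at 37 C, 5% CO2.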

[11] = molecular target: T1, Hexokinase-4 (Homo sapiens) + Glucokinase regulatory protein (Homo sapiens) (UniProt P35557+Q14397); experiment: qHTS assay for inhibitors of recombinant human GCK-GKRP interaction: Diaphorase-coupled assay (AID 743205); conditions: G6PDH/diaphorase resorufin fluorescence; series mostly up to 57.5 µM
How it was run: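 A kinetic fluorescence read (Ex 525/Em 590 nm, every minute for 30 minutes) tracked resorufin from a G6PDH-diaphorase coupled GCK reaction. It contained 10 nM GST-GCK, 10 nM FLAG-GKRP, 5 mM glucose, 0.4 mM ATP in Hepes pH 7.6. Normalized to with/without-enzyme DMSO controls.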

[12] = molecular target: T1, Hexokinase-4 (Homo sapiens) + Glucokinase regulatory protein (Homo sapiens); experiment: qHTS assay for inhibitors of recombinant human GCK-GKRP interaction: ADP-Glo assay (AID 743206); conditions: ADP-Glo luminescence, 60 min, 0% = vehicle-only wells with enzyme present; series mostly up to 76.9 µM;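 further: plate controls were DMSO plus enzyme for no effect and no enzyme for full effect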
How it was run: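 GST-GCK and FLAG-GKRP (15 nM each in the dispensed mix, with 2 uM S6P) react with 0.4 mM ATP and 5 mM glucose (final) in Hepes pH 7.6 for 60 min at room temperature. ADP is measured by ADP-Glo luminescence.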

[13] = molecular target: T1, Hexokinase-4 (Homo sapiens) + Glucokinase regulatory protein (Homo sapiens); experiment: qHTS assay for inhibitors of recombinant human GCK-GKRP interaction: HTRF assay (AID 743207); conditions: recombinant GCK-GKRP HTRF binding, 60 min, with sorbitol-6-phosphate; series mostly up to 57.5 µM;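 further: 0% = DMSO with GCK present and -100% = DMSO wells lacking GCK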
How it was run: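 After 60 min equilibration at room temperature with anti-FLAG XL665 and anti-GST antibodies, FRET ratio (665/615 nm, excitation 320 nm) was read. Proteins: GST-GCK and FLAG-GKRP, each 5 nM, plus 2 uM S6P, pH 7.1 buffer; GCK-free wells define minimum signal.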

[14] = molecular target: Nuclear receptor ROR-gamma (Homo sapiens) (UniProt P51449); experiment: qHTS assay for small molecule antagonists of the retinoid-related orphan receptor gamma (ROR-gamma) signaling pathway (AID 651802); conditions: ROR-gamma antagonist cell reporter assay; series mostly up to 92.2 µM;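 further: CHO cells with doxycycline-induced ROR-gamma expression; on the % scale 0 is the no-effect control and ±100 the full control effect; nearly all actives have a fitted effect of over 60% in size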
How it was run: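 Antagonism is scored as a fall in luminescence from a RORE-luciferase reporter in CHO cells expressing ROR under a TET-inducible promoter, measured 16hr after doxycycline induction in the presence of compound.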

Chain of Peroxisome proliferator-activated receptor alpha (Homo sapiens) (Q07869 whole entry, looked up): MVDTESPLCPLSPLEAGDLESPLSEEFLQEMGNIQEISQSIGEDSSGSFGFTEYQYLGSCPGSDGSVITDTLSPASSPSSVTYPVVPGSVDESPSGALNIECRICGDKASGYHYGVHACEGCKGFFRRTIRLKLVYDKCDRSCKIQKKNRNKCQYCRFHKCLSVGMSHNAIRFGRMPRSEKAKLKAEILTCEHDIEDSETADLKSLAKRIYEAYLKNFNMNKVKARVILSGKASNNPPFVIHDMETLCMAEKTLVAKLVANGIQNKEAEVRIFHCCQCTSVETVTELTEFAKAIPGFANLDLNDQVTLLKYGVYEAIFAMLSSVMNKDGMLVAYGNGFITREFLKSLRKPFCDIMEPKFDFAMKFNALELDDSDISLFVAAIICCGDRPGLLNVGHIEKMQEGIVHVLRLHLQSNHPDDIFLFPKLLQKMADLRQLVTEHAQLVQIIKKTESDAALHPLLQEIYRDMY
T1 sequence (P35557 whole entry, looked up): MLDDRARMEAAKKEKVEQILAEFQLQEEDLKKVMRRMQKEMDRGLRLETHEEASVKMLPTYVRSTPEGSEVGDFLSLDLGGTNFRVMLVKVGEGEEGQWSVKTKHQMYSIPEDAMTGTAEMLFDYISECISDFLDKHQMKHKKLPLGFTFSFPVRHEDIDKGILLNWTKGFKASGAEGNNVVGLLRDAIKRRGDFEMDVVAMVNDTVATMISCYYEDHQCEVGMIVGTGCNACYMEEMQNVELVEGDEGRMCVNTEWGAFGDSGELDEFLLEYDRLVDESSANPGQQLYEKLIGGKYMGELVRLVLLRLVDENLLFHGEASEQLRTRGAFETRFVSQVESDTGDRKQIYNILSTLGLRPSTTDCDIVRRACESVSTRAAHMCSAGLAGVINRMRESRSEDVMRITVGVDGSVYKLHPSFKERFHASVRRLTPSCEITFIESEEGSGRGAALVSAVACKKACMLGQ
T1 sequence (Q14397 whole entry, looked up): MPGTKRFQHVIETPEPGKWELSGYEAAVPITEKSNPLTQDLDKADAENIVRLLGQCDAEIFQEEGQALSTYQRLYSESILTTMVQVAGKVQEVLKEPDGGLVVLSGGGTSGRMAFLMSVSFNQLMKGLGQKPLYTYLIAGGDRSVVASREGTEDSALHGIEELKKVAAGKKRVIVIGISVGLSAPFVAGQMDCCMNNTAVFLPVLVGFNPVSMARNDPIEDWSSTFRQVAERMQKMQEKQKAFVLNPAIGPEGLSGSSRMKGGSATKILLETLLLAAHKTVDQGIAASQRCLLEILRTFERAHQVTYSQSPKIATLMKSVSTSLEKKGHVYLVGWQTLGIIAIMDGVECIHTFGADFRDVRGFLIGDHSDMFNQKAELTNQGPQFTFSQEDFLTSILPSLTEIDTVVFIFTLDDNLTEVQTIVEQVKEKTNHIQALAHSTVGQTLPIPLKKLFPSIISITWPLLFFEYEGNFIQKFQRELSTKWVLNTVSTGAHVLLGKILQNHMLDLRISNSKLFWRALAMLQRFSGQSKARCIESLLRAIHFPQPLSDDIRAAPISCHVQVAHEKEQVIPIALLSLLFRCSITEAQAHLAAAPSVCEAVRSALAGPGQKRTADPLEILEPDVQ
Chain of Arylsulfatase A (Homo sapiens) (P15289 whole entry, looked up): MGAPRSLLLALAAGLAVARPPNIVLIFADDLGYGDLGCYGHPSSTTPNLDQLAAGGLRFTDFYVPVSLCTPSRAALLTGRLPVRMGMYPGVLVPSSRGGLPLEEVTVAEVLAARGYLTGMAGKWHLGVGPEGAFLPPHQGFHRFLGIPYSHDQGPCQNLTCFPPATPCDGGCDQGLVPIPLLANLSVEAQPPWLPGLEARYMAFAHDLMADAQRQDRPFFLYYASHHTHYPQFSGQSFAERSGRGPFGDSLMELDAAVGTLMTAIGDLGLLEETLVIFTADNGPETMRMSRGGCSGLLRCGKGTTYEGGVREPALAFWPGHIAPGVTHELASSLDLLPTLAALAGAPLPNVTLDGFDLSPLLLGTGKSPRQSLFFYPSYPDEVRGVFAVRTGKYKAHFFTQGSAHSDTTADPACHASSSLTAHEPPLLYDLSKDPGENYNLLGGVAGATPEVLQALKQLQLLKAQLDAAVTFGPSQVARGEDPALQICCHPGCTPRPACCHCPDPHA
Chain of Nuclear receptor ROR-gamma (Homo sapiens) (P51449 whole entry, looked up): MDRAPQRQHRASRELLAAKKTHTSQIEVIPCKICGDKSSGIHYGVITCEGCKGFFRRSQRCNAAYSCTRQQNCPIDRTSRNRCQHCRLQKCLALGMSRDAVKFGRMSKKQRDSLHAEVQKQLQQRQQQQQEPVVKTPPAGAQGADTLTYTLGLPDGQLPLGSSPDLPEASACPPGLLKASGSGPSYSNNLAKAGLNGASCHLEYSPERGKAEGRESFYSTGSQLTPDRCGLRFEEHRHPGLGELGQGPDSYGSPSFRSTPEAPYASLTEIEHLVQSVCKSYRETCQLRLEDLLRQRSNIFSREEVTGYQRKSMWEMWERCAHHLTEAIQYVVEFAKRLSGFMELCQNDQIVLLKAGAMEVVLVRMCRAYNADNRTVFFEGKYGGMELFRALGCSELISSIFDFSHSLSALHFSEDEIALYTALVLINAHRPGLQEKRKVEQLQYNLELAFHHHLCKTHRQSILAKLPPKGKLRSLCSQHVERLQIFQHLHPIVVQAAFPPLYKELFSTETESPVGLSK

Cc1cccc(Nc2cc(Cl)nc(SCC(=O)O)n2)c1C
inactive: activation [1] -1.86% | max response [2] -1.35% | outcome [3] | max response [4] -4.18% | max response [5] -1.09%

C[C@]12C[C@H](O)[C@H]3[C@@H](CCC4=CC(=O)CC[C@@]43C)[C@@H]1CC[C@@H]2C(=O)CO
inactive: activation [1] -0.656% and -0.0877% | max response [2] -1.77% and -2.82% | Potency [6] | outcome [7] | Potency [8] | outcome [9] | outcome [3] | Potency [10] | max response [4] -15.9% and -13% | outcome [11] | outcome [12] | outcome [13]

CC1=C(/C=C/C(C)=C/C=C/C(C)=C/C(=O)O)C(C)(C)CCC1
inactive: activation [1] 4.57% and 7.11% | max response [2] -0.0468% and 3.03% | Potency [6] | outcome [7] | Potency [8] | max response [4] -2.09% and 3.64% | outcome [11] | outcome [12] | outcome [13] | max response [5] 12.7% and 23.7%

CN(C)CCCN1c2ccccc2Sc2ccc(Cl)cc21
inactive: activation [1] 3.61% | max response [2] -0.127% | outcome [7] | Potency [8] | outcome [9] | outcome [3] | outcome [11] | outcome [12] | outcome [13]

CN(C)CCCN1c2ccccc2CCc2ccccc21
inactive: activation [1] -0.861% | Potency [6] | outcome [7] | Potency [8] | outcome [9] | outcome [3] | max response [4] -13.3%

Cc1cc2nc3c(=O)[nH]c(=O)nc-3n(C[C@H](O)[C@H](O)[C@H](O)CO)c2cc1C
inactive: max response [2] 3.79% | Potency [14] | outcome [3] | Potency [10] | max response [4] 0.335% | max response [5] 33.2% and 6.89%
